The results in this text go back to the supplement of paper PMC7556523.

Assay [1] relates to Sporothrix brasiliensis CBS 133006. Put plainly: growth inhibition relative to untreated control; higher = more growth inhibition (more antifungal activity), active = 80 or more; extreme values may be limits of the assay. Conditions: 1 µM; 48 h. The procedure, abridged:
(§1)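 The reported figure is percent growth inhibition relative to untreated cells, from quadruplicate runs. Yeast-form cells of the reference isolates at 1 x 10^5 CFU/ml were exposed to library compounds at a final 1 μM for 48 h at 35°C in 5% CO2, and growth was assessed by microscopy and spectrophotometric readings.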

The test system of assay [2] is Sporothrix schenckii ATCC 32286. The assay is described as above. Conditions: 1 µM; 48 h. In outline: as §1

A number with no mark means an inactive call.

In the case of `Cc1cccc(C(=O)Nc2ccnc(N(C)C3CCN(CC(C)C)CC3)c2)c1`, the growth inhibition in assay [1] was 5.5%; in assay [2], 9%.
In the case of `CC1(C)OB(O)c2ccc(C3=NOC(c4cc(Cl)c(F)c(Cl)c4)(C(F)(F)F)C3)cc21` (configuration not stated), the results for the growth inhibition in assay [1] and in assay [2] were 0.5% and 18%, respectively.
For `CO/N=C(\C(=O)OC)c1ccccc1CO/N=C(\C)c1cccc(C(F)(F)F)c1`, in that order: 96.8% (active) and 40%.
For `Cc1cc(C2=NOC(c3cc(Cl)c(F)c(Cl)c3)(C(F)(F)F)C2)ccc1C(=O)NCc1ccc2c(c1)C(C)(C)OB2O` (configuration not stated), in that order: 14.5% and 18.2%.
For `Nc1c2c(nc3sc4c(c13)CCCC4)CCCC2`, the growth inhibition in assay [1] was 6.75%; in assay [2], 17%.
In the case of `CCc1nn(C)c(C(=O)NCc2ccc(Oc3ccc(C)cc3)cc2)c1Cl`, the growth inhibition is 93.2% (active) in assay [1] and 96.5% (active) in assay [2].
Consider `Cc1nn(C)c(C)c1NS(=O)(=O)c1c(Cl)cc(-c2ccnc(N3CCNCC3)c2)cc1Cl`, for which the growth inhibition in assay [1] is 15.2%; in assay [2] it was 17.5%.
As for `CO[C@@H]1CN(c2ccc(C#CC3(O)CN4CCC3CC4)c(Cc3ccccc3)n2)C[C@H]1O` (some centres not stated), the figures for the growth inhibition in assay [1] and in assay [2] were 9.75% and 5.5%, respectively.
The corresponding values for `CC1COC(Cn2cncn2)(c2ccc(Oc3ccc(Cl)cc3)cc2Cl)O1` (configuration not stated) are 97% (active) and 70.2%.
For `O=C1O[C@@H](COc2ccon2)CN1c1cc(F)c(C2=CCN(Cc3ccccc3)CC2)c(F)c1`, in that order: 2% and 0%.
On to `CC(C)(C)C(O)C(Oc1ccc(-c2ccccc2)cc1)n1cncn1` (configuration not stated), for which the growth inhibition in assay [1] is 67.5%; in assay [2] it was 61.8%.
